{
  "source": "PubChem BioAssay AID1946",
  "about": "(Johns Hopkins Ion Channel Center, 2009)",
  "note": "Screen size: about 2,400 compounds; about 180 (7.5%) were called active.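 How the source made its calls: active means readout below zero, meaning a drop past 3 SD under the dofetilide-free negative control mean; inactive means the rest.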 What follows is part of a selection rich in actives, with near analogues and random picks from the rest.",
  "data": [
    {"molecular_target": "Potassium voltage-gated channel subfamily KQT member 2 (Rattus norvegicus) (UniProt O88943)", "sequence (O88943 whole entry, looked up)": "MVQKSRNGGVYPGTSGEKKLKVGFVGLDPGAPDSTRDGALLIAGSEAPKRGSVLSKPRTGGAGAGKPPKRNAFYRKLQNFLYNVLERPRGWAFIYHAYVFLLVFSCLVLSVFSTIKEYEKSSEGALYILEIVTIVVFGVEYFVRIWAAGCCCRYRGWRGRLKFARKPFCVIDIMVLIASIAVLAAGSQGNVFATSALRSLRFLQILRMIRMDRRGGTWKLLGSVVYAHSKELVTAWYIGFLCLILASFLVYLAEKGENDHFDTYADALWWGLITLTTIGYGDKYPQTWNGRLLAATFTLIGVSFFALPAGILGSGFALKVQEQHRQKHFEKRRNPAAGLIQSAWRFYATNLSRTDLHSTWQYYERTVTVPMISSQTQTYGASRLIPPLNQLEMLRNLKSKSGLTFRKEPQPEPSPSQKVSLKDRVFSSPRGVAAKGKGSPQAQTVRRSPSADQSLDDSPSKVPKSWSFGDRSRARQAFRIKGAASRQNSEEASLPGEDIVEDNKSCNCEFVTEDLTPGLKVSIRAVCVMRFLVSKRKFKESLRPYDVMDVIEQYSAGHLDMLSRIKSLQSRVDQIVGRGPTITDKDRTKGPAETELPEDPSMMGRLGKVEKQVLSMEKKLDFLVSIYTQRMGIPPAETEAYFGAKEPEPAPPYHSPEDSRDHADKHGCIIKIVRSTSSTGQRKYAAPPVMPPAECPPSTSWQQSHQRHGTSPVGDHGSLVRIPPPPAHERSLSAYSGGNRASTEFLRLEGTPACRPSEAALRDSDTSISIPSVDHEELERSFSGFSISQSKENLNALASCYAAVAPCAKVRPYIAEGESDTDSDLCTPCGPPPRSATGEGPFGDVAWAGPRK", "test": "KCNQ2 blockade in CHO cells – cell-based, FluxOR thallium flux, counter-screen for hERG block protector project, confirmation (AID 1946)", "settings": "FluxOR thallium flux fluorescence, at 10 µM, hits give low values", "values": [
      {"compound": "O=C(O)CCC(=O)NCCC1=c2ccccc2=N/C1=C\\c1c(O)n(Cc2ccc(F)cc2)c(=S)[nH]c1=O", "activity change vs negative control": "-3.3% (active)"},
      {"compound": "COc1ccc2c3c1OC1C(O)C=CC4C(C2)[N+](C)(C)CCC341", "note": "(stereo not given)", "activity change vs negative control": "11.5% (inactive)"},
      {"compound": "Cc1ccccc1N1C(=O)/C(=C/c2ccco2)C(=O)NC1=S", "activity change vs negative control": "15% (inactive)"},
      {"compound": "CN1C(=O)/C(=C\\c2ccc(Br)s2)C(=O)NC1=S", "activity change vs negative control": "6.5% (inactive)"},
      {"compound": "CCOC(=O)Cn1cc([N+](=O)[O-])nc1[N+](=O)[O-]", "activity change vs negative control": "14.6% [zero marks the 3-SD hit cutoff] (inactive)"},
      {"compound": "Cc1nc2ccccc2c(=O)n1-c1cc([N+](=O)[O-])cc([N+](=O)[O-])c1", "activity change vs negative control": "-5.3% (active)"},
      {"compound": "O=C1CC(=O)N(c2cccc(C(F)(F)F)c2)C(=O)N1", "activity change vs negative control": "10.7% [zero marks the 3-SD hit cutoff] (inactive)"},
      {"compound": "O=C(Cn1ncc2c3ccccc3n(Cc3ccccc3F)c2c1=O)N1CCC2(CC1)OCCO2", "activity change vs negative control": "64.8% (inactive)"},
      {"compound": "CC(=NCc1ccco1)c1c(O)n(-c2ccc(C)cc2)c(=O)[nH]c1=O", "activity change vs negative control": "18.6% (inactive)"},
      {"compound": "C=CCn1c(O)c(/C=C2/C=c3ccccc3=N2)c(=O)[nH]c1=S", "activity change vs negative control": "3.2% (inactive)"},
      {"compound": "COc1ccccc1N1CCN(Cc2ccc(F)cc2)CC1", "activity change vs negative control": "8.2% (inactive)"},
      {"compound": "CCCc1[nH]nc2c1C1(C(=O)N(Cc3ccccc3)c3ccccc31)C(C(=O)OC)=C(N)O2", "note": "(stereo not given)", "activity change vs negative control": "3.3% [zero marks the 3-SD hit cutoff] (inactive)"},
      {"compound": "O=c1c2cc(Br)ccc2[nH]c(=S)n1-c1ccccc1", "activity change vs negative control": "9.1% [zero marks the 3-SD hit cutoff] (inactive)"},
      {"compound": "C1CCC2S[C@H]3CCCCC3NC2C1", "note": "(stereo not given in full)", "activity change vs negative control": "6.1% [zero marks the 3-SD hit cutoff] (inactive)"},
      {"compound": "O=C1NC(=O)C(=Cc2ccc(-c3ccc(Cl)cc3)o2)C(=O)N1", "activity change vs negative control": "11% (inactive)"},
      {"compound": "COc1ccc2c(c1)/C(=C/c1cnc[nH]1)C(=O)N2", "activity change vs negative control": "28% [zero marks the 3-SD hit cutoff] (inactive)"},
      {"compound": "O=c1[nH]c(=S)[nH]c(O)c1/C=C1/C=c2ccccc2=N1", "activity change vs negative control": "-4.3% (active)"},
      {"compound": "O=c1[nH]c(=S)[nH]c(O)c1N=Nc1ccc(S(=O)(=O)N2CCc3ccccc32)cc1", "activity change vs negative control": "7.8% (inactive)"},
      {"compound": "O=c1[nH]c(O)c(/C=C2/C=CC(c3cc(Cl)ccc3Cl)=N2)c(=O)[nH]1", "activity change vs negative control": "-2.7% (active)"},
      {"compound": "CN1C(=O)/C(=C/c2ccc(Cl)s2)C(=O)NC1=S", "activity change vs negative control": "9.5% (inactive)"},
      {"compound": "O=C1NC(=O)N(c2ccccc2)C(=O)/C1=C/c1ccc(Sc2ccccc2)o1", "activity change vs negative control": "-2.5% (active)"},
      {"compound": "O=C(O)c1c[nH]c2ccc(S(=O)(=O)N(CCCl)CCCl)cc12", "activity change vs negative control": "14% [zero marks the 3-SD hit cutoff] (inactive)"},
      {"compound": "Cc1ccc(S(=O)(=O)NC(Cc2cnc[nH]2)C(=O)O)cc1", "note": "(stereo not given)", "activity change vs negative control": "7.9% [zero marks the 3-SD hit cutoff] (inactive)"},
      {"compound": "N#CC1=C(N)Oc2c(c(=O)oc3ccccc23)C1c1cccnc1", "note": "(stereo not given)", "activity change vs negative control": "7.9% [zero marks the 3-SD hit cutoff] (inactive)"},
      {"compound": "Cc1ccc(-n2c(O)c(/C=N/Nc3ccccc3)c(=O)[nH]c2=O)cc1C", "activity change vs negative control": "18.8% (inactive)"},
      {"compound": "O=C1NC(=S)N(c2ccc(F)cc2)C(=O)/C1=C/c1ccco1", "activity change vs negative control": "22.1% (inactive)"},
      {"compound": "Oc1cccc2cccnc12", "activity change vs negative control": "24.3% [zero marks the 3-SD hit cutoff] (inactive)"},
      {"compound": "CCOC(=O)c1c(NS(=O)(=O)c2ccccc2)n(CCCOC)c2nc3ccccc3nc12", "activity change vs negative control": "1.7% [zero marks the 3-SD hit cutoff] (inactive)"},
      {"compound": "NCCc1ccc(S(N)(=O)=O)cc1", "activity change vs negative control": "-1.5% [zero marks the 3-SD hit cutoff] (active)"},
      {"compound": "CCCCn1c(O)c(C(CC)=Nc2ccc(OCC)cc2)c(=O)[nH]c1=O", "activity change vs negative control": "3.2% (inactive)"}
    ]}
  ]
}
